Data from PubChem BioAssay (NCI).
This is part of a sample that, as a whole, favours compounds with a hit. Of some 83,000 tested, about 20% had one in any assay.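 Step 1: grow cells in 96-well plates. Step 2: add test compound at a single concentration. Step 3: incubate 48 h. Step 4: record percent growth.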 A number with no mark means an inactive call. Calls of active or inactive are those of the source. How the source made its calls: active means growth percent below 10; inactive means the rest.

Tests used:
Assay in all cases: NCI-60 one-dose screen, 48 h (100 = growth as untreated, 0 = no growth, -100 = all killed)
[1] = test system: EKVX NSCLC; conditions: 10 µM unless noted
[2] = test system: SN12C renal; conditions: 10 µM unless noted
[3] = test system: UO-31 renal; conditions: 10 µM unless noted
[4] = test system: TK-10 renal; conditions: 10 µM unless noted
[5] = test system: ACHN renal; conditions: 10 µM unless noted
[6] = test system: CAKI-1 renal; conditions: 10 µM unless noted
[7] = test system: A498 renal; conditions: 10 µM unless noted
[8] = test system: CCRF-CEM leukemia; conditions: 10 µM unless noted
[9] = test system: MOLT-4 leukemia; conditions: 10 µM unless noted
[10] = test system: SR leukemia; conditions: 10 µM unless noted
[11] = test system: RPMI-8226 leukemia; conditions: 10 µM unless noted
[12] = test system: OVCAR-8 ovarian; conditions: 10 µM unless noted
[13] = test system: OVCAR-5 ovarian; conditions: 10 µM unless noted
[14] = test system: OVCAR-4 ovarian; conditions: 10 µM unless noted
[15] = test system: SK-OV-3 ovarian; conditions: 10 µM unless noted
[16] = test system: IGROV1 ovarian; conditions: 10 µM unless noted
[17] = test system: OVCAR-3 ovarian; conditions: 10 µM unless noted
[18] = test system: HS 578T breast; conditions: 10 µM
[19] = test system: NCI/ADR-RES ovarian; conditions: 10 µM unless noted

Structure (SMILES)	growth [1]	growth [2]	growth [3]	growth [4]	growth [5]	growth [6]	growth [7]	growth [8]	growth [9]	growth [10]	growth [11]	growth [12]	growth [13]	growth [14]	growth [15]	growth [16]	growth [17]	growth [18]	growth [19]
CN1CCN(CC(=O)Nc2ccc(-c3nc4ccccc4s3)cc2)CC1	83.7%	77.7%	57.5%	94.8%	71.2%	73.5%	59.5%	63.7%	78%	6.26% (active)	88.1%	91.3%	72.9%	87.3%	94.2%	80.6%	99.2%	93.7%	85.6%
CNC(=O)c1cc(Oc2cccc3nc(Nc4ccc(Oc5ccccc5)cc4)ccc23)ccn1	62.2%	81.3%	57.9%	78.5%	81.1%	67.5%	73.8%	69.5%	42.7%	30.2%	47.9%	75.8%	83.4%	52.1%	87.1%	92.4%	72.7%	81.9%	72.6%
Oc1ccc(C(c2ccc(O)cc2)C(Cl)(Cl)Cl)cc1	82.5%	84.8%	75.3%	105%	92.3%	105%	87.5%	76.5%	70.5%	87.8%	83.4%	103%	88.5%	94.2%	118%	93%	105%	88.3%	94.9%
CC(=O)O[C@]1(C)C[C@H](O)[C@]2(O)C=CO[C@H](O[C@@H]3O[C@H](CO)[C@@H](O)[C@H](O)[C@H]3O)[C@@H]21	92.7%	101%	90.6%	95.9%	108%	102%	110%	109%	97.5%	92.3%	104%	110%	103%	99.8%	102%	100%	108%	112%	107%
CCCCCC(=O)OCc1ccc(Cl)c(Cl)c1	116%	111%	90.5%	104%	107%	103%	92.6%	109%	98.7%	97.5%	104%	103%	108%	105%	107%	106%	106%	103%	102%
COc1ccc(Cc2cc(-c3ccccc3C)n[nH]c2=O)cc1	108%	92.3%	76.8%	116%	104%	109%	87.2%	-41.2% (active)	96.9%	103%	39.9%	99.9%	101%	92.5%	102%	53.7%	96.4%	90.9%	105%
CC(C)[C@@H]1CC[C@@H]2[C@@H]1[C@H](OC(=O)/C=C/c1ccccc1)[C@]1(C(C)C)C[C@@H](OC(=O)CO)[C@@]2(C)O1	63%	49.7%	3.86% (active)	94.9%	17%	65.5%	-51.8% (active)	77.1%	58.4%	41.8%	53.7%	16.5%	109%	79.4%	91.3%	102%	83.6%	-15.4% (active)	13.9%
COc1cc(N2CCC(N3CCN(C)CC3)CC2)ccc1Nc1ncnc(Nc2ccccc2S(=O)(=O)C(C)C)n1	105%	107%	98.7%	108%	98.5%	104%	114%	92.9%	89.9%	12.7%	101%	99.3%	98.3%	113%	87.4%	103%	105%		109%
CNC(=O)c1cc(Oc2cccc3nc(Nc4ccc(Cl)c(F)c4)ccc23)ccn1	71.1%	63.2%	81.6%	54.1%	38.5%	87.9%	83.8%	91.3%	69.2%	62.2%	99.5%	48.9%	79.7%	8.11% (active)	41.4%	79.3%	52.2%	37.5%	49.5%
CCNC(=O)Nc1nc2ccc(Oc3ccnc(C(=O)NC)c3)cc2s1	85.9%	91.9%	88.2%	86.5%	96.4%	92.5%	69.9%	62.8%	47.9%	30.4%	85%	91.6%	92.9%	83%	88.1%	90%	83.1%	87.3%	73.3%
CC1(O)CCC(Nc2cc(-c3ccc(C(F)(F)F)cc3)c(C#N)c3nc4ccccc4n23)CC1 (stereo unspecified)	54.1%	63.9%	47.1%	71.4%	59.8%	54.6%	46.8%	64.9%	27.5%	79.4%	56.8%	78.3%	99%	55.2%	68.6%	79.3%	81.4%	74.4%	61.8%
O=C1NC(=O)C(c2cnc3ccccn23)=C1c1cn2c3c(cc(F)cc13)CN(C(=O)N1CCCCC1)CC2	68.6%	63.2%	28.8%	56.1%	39.7%	43.5%	-10.5% (active)	27.9%	12.1%	10%	60.8%	19.7%	102%	38.7%	39.4%	53.3%	52.8%		74.4%
CN(C)C1CCN(C(=O)c2ccc(NC(=O)Nc3ccc(-c4nc(N5CCOCC5)nc(N5CCOCC5)n4)cc3)cc2)CC1	40.3% [2.5 µM]	3.23% [2.5 µM] (active)	32.2% [2.5 µM]	-9.03% [2.5 µM] (active)	55.6% [2.5 µM]	10.2% [2.5 µM]	-54.1% [2.5 µM] (active)	9.68% [2.5 µM] (active)	-7.96% [2.5 µM] (active)	3.59% [2.5 µM] (active)	-2.37% [2.5 µM] (active)	-20.9% [2.5 µM] (active)	-2.63% [2.5 µM] (active)	-29.9% [2.5 µM] (active)	-51.9% [2.5 µM] (active)	-54.8% [2.5 µM] (active)	2.07% [2.5 µM] (active)		95.6% [2.5 µM]
COc1cc(NC2CCC(=O)N2c2ccc(Cl)cc2Cl)cc(OC)c1OC (stereo unspecified)	100%	109%	94.5%	104%	110%	95.7%	89.2%	90.5%	96.2%	95.6%	102%	103%	99.5%	101%	102%	105%	101%	102%	99.5%
CCN(CC)c1cc2oc3cc(N)cc(=N)c-3nc2cc1C	50.5%	31.1%	67.9%	13.2%	17.6%	42.5%	82%	15.3%	29.1%	30.4%	43.4%	2.1% (active)	32.3%	-6.55% (active)	103%	50.9%	24.7%	37.4%	1.37% (active)
O=C1CCC(=O)CC1	98.8%	90%	86.4%	96.4%	109%	96.5%	104%	98.1%	101%	97.4%	110%	101%	92.3%	113%	112%	96.3%	117%	103%	104%
